RBX1-CUL1 inh: blocks human RBX1-Cullin-1 di-ubiquitin formation. AID 1347404. inhibition, % at 10 µM. in vitro K48 di-Ub FRET, acceptor:donor ratio, 45 min. hit rate 0.6% among 140,000. P62877+Q13616; in the data active means inhibition above about 25%
Target sequence (P62877 whole entry, looked up): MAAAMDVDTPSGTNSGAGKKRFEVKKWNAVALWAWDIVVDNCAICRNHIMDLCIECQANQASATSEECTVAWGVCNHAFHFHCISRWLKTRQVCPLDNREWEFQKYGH
Target sequence (Q13616 whole entry, looked up): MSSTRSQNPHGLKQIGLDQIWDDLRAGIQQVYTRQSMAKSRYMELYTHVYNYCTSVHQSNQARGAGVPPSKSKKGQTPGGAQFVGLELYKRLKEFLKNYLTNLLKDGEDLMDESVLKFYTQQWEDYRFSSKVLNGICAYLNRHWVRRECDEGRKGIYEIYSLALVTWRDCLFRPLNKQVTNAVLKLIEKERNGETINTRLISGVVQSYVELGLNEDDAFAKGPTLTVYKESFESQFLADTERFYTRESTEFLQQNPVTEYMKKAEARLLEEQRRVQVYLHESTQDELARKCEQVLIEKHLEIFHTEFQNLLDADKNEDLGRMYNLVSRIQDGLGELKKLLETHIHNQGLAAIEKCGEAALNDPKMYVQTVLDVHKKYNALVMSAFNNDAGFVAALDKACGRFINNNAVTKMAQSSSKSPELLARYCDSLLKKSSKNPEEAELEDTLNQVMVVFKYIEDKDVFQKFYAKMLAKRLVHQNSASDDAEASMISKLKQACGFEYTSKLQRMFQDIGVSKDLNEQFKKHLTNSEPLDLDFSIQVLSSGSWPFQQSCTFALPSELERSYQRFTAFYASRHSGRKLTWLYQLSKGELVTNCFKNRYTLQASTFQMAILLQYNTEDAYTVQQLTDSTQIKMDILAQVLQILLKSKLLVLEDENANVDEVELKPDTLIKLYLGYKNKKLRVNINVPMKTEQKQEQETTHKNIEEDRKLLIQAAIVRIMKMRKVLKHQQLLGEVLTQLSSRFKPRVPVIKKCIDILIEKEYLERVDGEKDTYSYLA
Starred values were filed as active, the others as inactive. Only a selection was taken, and hits are over-represented in it overall.

SMILES	RBX1-CUL1 inh
COc1ccc(C(=O)NC2(C(F)(F)F)NC(=O)N(c3ccc(OC(F)(F)F)cc3)C2=O)cc1 (centres undefined)	-1
CCc1cccc2c1=NC(=O)C=2c1sc(Nc2cccc(Cl)c2)nc1O	-7
CC(=O)Oc1c(Cl)c(=O)n(C)c2ccccc12	60*
CC1=NN(c2ccccc2)C(=O)/C1=C/c1ccc(-c2ccc(C)c(C(=O)O)c2)o1	3
c1ccc(CN2CCSC2=Nc2ccccc2)cc1	-1
O=C(CN1C(=O)c2ccccc2S1(=O)=O)NCCSCc1ccc(Cl)cc1Cl	4
CC1C(=NC(=O)CSc2nc(-c3ccccc3)c(-c3ccccc3)o2)C(=O)N(c2ccccc2)N1C (centres undefined)	52*
COC(=O)c1cc(NS(=O)(=O)c2ccccc2C)ccc1O	-4
Cc1ccc(N2NC(=O)/C(=C/c3cccc(Br)c3)C2=O)cc1	-12
COc1ccc(C(F)(F)F)cc1N=CCc1nnnn1-c1ccc(C)cc1	-4
Cc1ccc(-c2[nH]nc3c2C(c2ccc(O)c(O)c2)C(C#N)C(=N)O3)cc1 (centres undefined)	35*
CCS(=O)(=O)c1ncc(CN(C)Cc2cccs2)n1CCOC	9
O=C1NN(c2ccc(F)c(Cl)c2)C(=O)/C1=C\c1ccc(F)cc1	77*
COc1cc(OC)nc(Oc2cccc(OC)c2N)n1	4
Cc1ccc(NC(=NC23CC4CC(CC(C4)C2)C3)C(=NC23CC4CC(CC(C4)C2)C3)Nc2ccc(C)cc2)cc1	-6
Cc1ccc(N2NC(=O)/C(=C\c3ccc(N(C)C)c(Br)c3)C2=O)cc1Cl	2
CCCCCC(=O)Nc1scc(-c2ccc(OC)c(OC)c2)c1C(=O)OCC	2
O=C(O)COc1ccc(Br)cc1/C=C1\SC(=O)N(Cc2ccc(F)cc2)C1=O	1
CN=C1CC=CC=C(C(=O)/C=C/c2ccc(C(F)(F)F)cc2)C1=O	-1
CCOC(=O)c1c2c(n(Cc3ccccc3)c1CNC(C)C)C(=O)C(=O)c1ccccc1-2	103*
CCOC(=O)c1ccc(N=C2S/C(=C/c3cc(OC)c(OC)c(OC)c3)C(=O)N2CC)cc1	4
CCOC(=O)C1=C(C)N=c2s/c(=C\c3cc(Cl)cc(Cl)c3O)c(=O)n2C1c1ccccc1Cl (centres undefined)	-29
CCCCc1ccc(NC(=S)N=C2C(=O)N(c3ccccc3)N(C)C2C)cc1 (centres undefined)	0
Cc1c(C(=O)Nc2cccc(F)c2)sc2nc(-c3cc4ccccc4oc3=O)[nH]c(=O)c12	5
CN1c2cccc3cccc(c23)N(C)C1c1cccs1	78*
SMILES	RBX1-CUL1 inh
OC1c2ccccc2CCc2sccc21 (centres undefined)	-2
CC(C)N1C(=O)/C(=C\c2ccc(N(C)C)cc2)C(=O)N(Cc2ccco2)C1=O	11
Cc1ccc(-c2cc3ncc(S(=O)(=O)c4ccccc4)c(-c4ccc(C)cc4)n3n2)cc1	4
CCOc1ccc(N=C2NC(=O)/C(=C\c3ccc(Br)o3)S2)cc1	6
COc1ccc(/C=C2/C(=O)NN(c3cccc(C)c3)C2=O)cc1	5
CC(=O)N1CCCN(C(=O)C2(N(C)Cc3ccccc3)Cc3ccccc3C2)CC1	7
c1ccc(-c2cc3nccc(-c4nc5ccccc5s4)n3n2)cc1	2
CCOc1cc(/C=C2\C(=O)NN(c3ccccc3)C2=O)cc(Br)c1OCc1ccc(C)cc1	9
Cc1ccc(N2NC(=O)/C(=C/c3cccn3-c3ccc(S(N)(=O)=O)cc3)C2=O)cc1	3
CC(=NCCCCCCCN=C(C)C1N=C(c2ccc(Cl)cc2)OC1=O)C1N=C(c2ccc(Cl)cc2)OC1=O (centres undefined)	4
CCOc1cc(CNc2ccc(O)cc2)cc(Br)c1OCc1cccs1	75*
Cc1ccc(Sc2cc(NS(=O)(=O)c3ccccc3)c3ccccc3c2O)cc1	70*
COCCN1CCC(CN(CC2CCCO2)C(=O)Cc2cccnc2)CC1 (centres undefined)	9
O=c1[nH]c(-c2ccccc2)nc2sc3c(c12)CCC3	5
Nc1nc(N)c2c(F)c(N)ccc2n1	65*
N#CC(CC1=Nc2ccccc2C1=O)C(N)=NC1CCCCC1 (centres undefined)	71*
O=C(O)COc1ccc(CC2=NC(=S)NC2=O)cc1	7
CCN(CC)CCN=C(N)C(C#N)CC1=Nc2ccccc2C1=O (centres undefined)	0
CCOC(=O)c1c(N=CC2C(=O)NC(=S)N(c3ccc(F)cc3)C2=O)sc2c1CCCC2 (centres undefined)	9
Cc1ccc(NC(=O)CN2C(=O)c3ccccc3C2=O)cc1Cl	-11
O=C(O)CSc1cc(NS(=O)(=O)c2ccccc2)c2ccccc2c1O	37*
